Here are results for 7 molecules from PubChem BioAssay (NCATS).

Records with an inconclusive call do not appear. Activity calls are given as the source filed them. Unless noted, the call rests on the fitted dose curve; in most records, active means well fitted curve in the direction sought with a large enough effect; inconclusive means small, poorly fitted or top-dose-only effect, or another doubt; inactive means no such curve, though single readings can be large; an effect the other way counts as inactive or inconclusive.

In assay [1] the target is Methanococcus maripaludis chaperonin (MmCpn) (UniProt Q6LX38). Put plainly: High-Throughput Screening for Modulators of Cytosolic Chaperonin Activity: MmCpn Primary Screen (AID 488978).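 Further: 50 nM MmCpn enzyme hydrolysing 30 µM ATP at 37 °C; 0% is about no effect.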 The gist of the method:
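ADP formation read by HTRF Transcreener, 665/590 nm emission after 320 nm excitation. Enzyme: archaeal chaperonin at 50 nM final; substrate ATP 30 uM final; 10 min, 37C, after 5 min compound preincubation at RT.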

In assay [2] the target is Transient receptor potential cation channel subfamily V member 1 (Homo sapiens) (UniProt Q8NER1). Put plainly: HTS Assay for Compounds that Act as Enhancers of the Vanilloid Receptor 1 (AID 488979). Further: 0% is about no effect. An outline of the steps:
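TRPV1 cells loaded with Fluo-8 calcium dye; compound added and Ca2+ signal (ex 480/em 520 nm) followed 3 min, then capsaicin at EC20 added and read 2 more min to detect enhancement.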

The target of assay [3] is Thyrotropin receptor (Homo sapiens) (UniProt P16473). The experiment in a line: qHTS Assay for Antagonists of the Thyroid Stimulating Hormone Receptor (AID 488980). Further: series mostly up to about 58 µM; 0% is about no effect. An outline of the steps:
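TSHR-HEK293 cells; 70 uM RO 20-1724 PDE inhibitor; compound + EC80 TSH (4 nM final); anti-cAMP cryptate antibody/cAMP-d2 in lysis buffer, 30 min RT; HTRF 665/620 nm read.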
In general terms: In qHTS, concentration-response curves come from the screen itself.

The target in assay [4] is D(1A) dopamine receptor (Homo sapiens) (UniProt P21728). Put plainly: HTS Assay for Allosteric Agonists of the Human D1 Dopamine Receptor: Primary Screen for Potentiators (AID 488982). Further: potency means the concentration at half of the fitted maximal effect. An outline of the steps: (§1)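 Tetracycline-induced HEK293 Trex D1 cells with forced coupling to calcium, loaded with no-wash calcium dye; kinetic fluorescence read 180 s after compound addition for agonism, then a further 180 s after an EC20 dopamine challenge for potentiation.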

For assay [5] the target is unchanged. The experiment in a line: HTS Assay for Allosteric Agonists of the Human D1 Dopamine Receptor: Primary Screen for Antagonists (AID 488983).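 Further: calcium flux response to an EC80 dopamine challenge measured with no-wash dye; nearly all actives have a fitted effect of over 65% in size.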 Further: potency means the concentration at half of the fitted maximal effect. An outline of the steps: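 Calcium-flux read-out in inducible HEK293 T-REx cells expressing D1, dye-loaded 30–90 min at room temperature. Kinetic reads: 180 s after compound (agonist phase), then 180 s after an EC80 dopamine challenge.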

Assay [6] is described as follows: Validation screen for small molecules that induce genotoxicity in human embryonic kidney (HEK293T) cells expressing luciferase-tagged ELG1 (AID 493106). Further: potency means the concentration at half of the fitted maximal effect. The gist of the method:
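ELG1-luciferase reporter readout (ONE-Glo, 30 min, room temperature) after 16 hr compound treatment at 37 °C of HEK293T cells at 2,000 per well. Rising luminescence flags genotoxic stress.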

Assay [7] deals with Thyrotropin-releasing hormone receptor (Homo sapiens) (UniProt P34981). The experiment in a line: qHTS for Small Molecule Agonists and Allosteric Enhancers of Human TRH Receptor: Validation Screen for Agonists (AID 493127;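 active means calcium activation more than 3 SD above the typical response in the agonist read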;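 further: intracellular calcium rise by fluo-8 fluorescence before TRH EC20 addition; 0% is about no effect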). The settings on record: TRH receptor agonist cell assay; at 2 µM; stronger effect = higher value. An outline of the steps: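 Compound-evoked intracellular calcium release in fluo-8-loaded TRHR cells, read kinetically on FDSS (Ex 480/Em 530, 1 s/cycle) after 23 nL pintool transfer. Agonist phase preceded 10 nM TRH EC20 addition.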

The nature of assay [8]: qHTS for Inhibitors of Cell Surface uPA Generation: Validation Assay (AID 493164).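 Further: RAW 264.7 macrophage cells exposed to compound for 18 h; 0% is about no effect.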 An outline of the steps: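 ATP-Lite luminescence read-out: ATP remains high when uPA activity-dependent LF translocation into the cytoplasm is blocked. RAW 264.7 cells, 18 h compound exposure at 37 C; 7-point titration, 2.45 nM to 38.3 uM final.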
For assay [9], the target named is Galactokinase (Homo sapiens) (UniProt P51570). The experiment in a line: qHTS Validation Assay for Inhibitors of Human Galactokinase (GALK) (AID 493189). Further: 0% is about no effect. An outline of the steps:
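Luminescence from leftover ATP (Kinase-Glo Plus, 10 min) served as read-out after a 1 h room-temperature reaction of 5 nM GALK, 100 uM galactose and 35 uM ATP at pH8.0.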

In assay [10] the target is Peptidyl-prolyl cis-trans isomerase NIMA-interacting 1 (Homo sapiens) (UniProt Q13526). Put plainly: qHTS Validation Assay to Find Inhibitors of Pin1 (AID 504536; active means well fitted inhibition curve with a large enough effect in the polarisation, with a control signal flat, not every such curve was filed as active; the % refers to the polarisation;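 further: 0% = full Pin1 enzyme wells and -100% = no-enzyme wells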). The gist of the method:
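Fluorescence polarization competition: compounds (titration) displace HiFluor-488-labeled Pin1-1b peptide from Pin1 (0.3 uM final) in pH 7.5 HEPES buffer with DTT, 10 min at room temperature; %Activity normalized to no-enzyme wells, curves fitted.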

Assay [11] concerns the target Phosphoglycerate kinase, glycosomal (Trypanosoma brucei brucei) (UniProt P07378). The experiment in a line: qHTS Validation Assay to Find Inhibitors of Phosphoglycerate Kinase (AID 504547). Further: potency means the concentration at half of the fitted maximal effect. An outline of the steps:
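Compounds are pinned into the substrate/PGK mixture, and GAPDH (100nM final) is added to start the reaction by producing 1,3-BPG. After 60 minutes at room temperature, Kinase-Glo Plus is added and luminescence is measured 10 minutes later.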

Assay [12] deals with phosphoglycerate mutase (Leishmania major) (UniProt Q4Q090). Put plainly: qHTS Validation Assay to Find Inhibitors of Phosphoglycerate Mutase (AID 504548). Further: series mostly up to about 58 µM; on the % scale 0 is the no-effect control and ±100 the full control effect. The following applies: Potency: inhibition qHTS. An outline of the steps:
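Lm PGAM 1.25nM final; 100 mM TEA pH 7.6, 5 mM MgCl2, 0.01% Tween-20; 45 min RT; Kinase-GloPlus, 10 min; end-point luminescence. Enzyme-free wells as negative controls.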

Assay [13] concerns the target ATPase family AAA domain-containing protein 5 (Homo sapiens) (UniProt Q96QE3). The experiment in a line: Validation screen for small molecules that inhibit ELG1-dependent DNA repair in human embryonic kidney (HEK293T) cells expressing luciferase-tagged ELG1 (AID 493107).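 Further: series mostly up to about 46 µM; on the % scale 0 is the no-effect control and ±100 the full control effect; inhibitors lower the ELG1-luciferase luminescence signal; nearly all actives have a fitted effect of over 70% in size.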 An outline of the steps: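 Luciferase read-out, ONE-Glo, 30 min at room temperature, follows 16 h co-exposure at 37 C of compound and the DNA-damaging agent 5-fluorouridine. Cells: HEK293T with ELG1-luciferase fusion, 2,000 per well, DMSO as vehicle.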

Assay [14] is described as follows: Nrf2 qHTS screen for inhibitors: Validation (AID 493153; active means well fitted inhibition curve with a large enough effect in the main read-out, with a control signal flat, not every such curve was filed as active; further: potency means the concentration at half of the fitted maximal effect). The settings on record: Potency: luciferase luminescence; viability change: measured here: cytotoxicity max response. The gist of the method: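 Concentration-response on A549 ARE_Fluc reporter cells exposed 18-24 h at 37 C, 5% CO2. Cytotoxicity read first by CellTiter-Fluor fluorescence (Ex 405/Em 525), then Nrf2 inhibition by BugLite luminescence after 15 min.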

Assay [15] is described as follows: Validation screen for small molecules that induce DNA re-replication in SW480 colon adenocarcinoma cells (AID 504364). Further: 0% is about no effect. An outline of the steps:
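Image-based DNA content read-out: Hoechst stain 40 min, total nuclear fluorescence intensity (ex 405 nm, em 500-530 nm) after 48 h compound exposure of 250 SW480 cells/well at 37 C, 5% CO2, versus DMSO vehicle.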

For assay [16], the target named is Ubiquitin carboxyl-terminal hydrolase 1 (Homo sapiens) (UniProt O94782). The experiment in a line: Inhibitors of USP1/UAF1: Pilot qHTS (AID 504865). Further: nearly all actives have a fitted effect of over 35% in size. Further: potency means the concentration at half of the fitted maximal effect. The gist of the method:
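1nM USP1/UAF1 + cpd, 15 min RT; start w/ Ub-Rho 150nM final; kinetic FL 480/540 nm, 6 reads q60 s. Buffer 50mM HEPES pH 7.8, 0.5mM EDTA, 1mM TCEP, 0.01% Tween-20, 0.1 mg/ml BSA.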

Assay [17] is described as follows: qHTS for Inhibitors of ATXN expression: Validation of Cytotoxic Assay (AID 588349). Further: on the % scale 0 is the no-effect control and ±100 the full control effect. The gist of the method:
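Cytotoxicity counter-screen: ATP-based luminescent viability (CellTiter Glo) after 72 hr exposure of HEK293 cells to a compound titration at 37 degrees C.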

Assay [18] has as its target D(1A) dopamine receptor (Homo sapiens) (UniProt P21728). The experiment in a line: HTS Assay for Allosteric Agonists of the Human D1 Dopamine Receptor: Primary Screen for Agonists (AID 488981). Further: potency means the concentration at half of the fitted maximal effect. On activation: 0% is about no effect. An outline of the steps: as §1

Chain of Thyrotropin-releasing hormone receptor (Homo sapiens) (P34981 whole entry, looked up): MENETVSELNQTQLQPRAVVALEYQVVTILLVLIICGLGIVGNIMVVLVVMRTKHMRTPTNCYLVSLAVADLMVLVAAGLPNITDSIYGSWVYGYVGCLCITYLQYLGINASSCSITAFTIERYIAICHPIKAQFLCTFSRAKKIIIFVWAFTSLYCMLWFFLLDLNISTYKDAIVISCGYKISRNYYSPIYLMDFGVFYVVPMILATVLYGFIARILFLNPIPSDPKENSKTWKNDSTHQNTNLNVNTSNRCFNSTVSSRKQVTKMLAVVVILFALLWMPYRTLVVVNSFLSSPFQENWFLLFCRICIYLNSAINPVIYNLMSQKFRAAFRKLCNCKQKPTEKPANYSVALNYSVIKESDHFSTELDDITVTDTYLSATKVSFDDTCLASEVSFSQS
Chain of Galactokinase (Homo sapiens) (P51570 whole entry, looked up): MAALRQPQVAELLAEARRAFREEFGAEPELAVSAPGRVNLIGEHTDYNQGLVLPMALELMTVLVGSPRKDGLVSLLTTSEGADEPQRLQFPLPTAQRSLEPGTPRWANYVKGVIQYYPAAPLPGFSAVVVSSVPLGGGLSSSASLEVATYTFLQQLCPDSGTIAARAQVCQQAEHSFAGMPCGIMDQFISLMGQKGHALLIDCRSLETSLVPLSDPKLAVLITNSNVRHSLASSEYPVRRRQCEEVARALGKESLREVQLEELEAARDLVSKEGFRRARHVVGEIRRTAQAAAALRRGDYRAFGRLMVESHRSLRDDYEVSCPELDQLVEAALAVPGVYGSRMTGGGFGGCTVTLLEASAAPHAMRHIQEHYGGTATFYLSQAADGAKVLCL
Chain of phosphoglycerate mutase (Leishmania major) (Q4Q090 1-553): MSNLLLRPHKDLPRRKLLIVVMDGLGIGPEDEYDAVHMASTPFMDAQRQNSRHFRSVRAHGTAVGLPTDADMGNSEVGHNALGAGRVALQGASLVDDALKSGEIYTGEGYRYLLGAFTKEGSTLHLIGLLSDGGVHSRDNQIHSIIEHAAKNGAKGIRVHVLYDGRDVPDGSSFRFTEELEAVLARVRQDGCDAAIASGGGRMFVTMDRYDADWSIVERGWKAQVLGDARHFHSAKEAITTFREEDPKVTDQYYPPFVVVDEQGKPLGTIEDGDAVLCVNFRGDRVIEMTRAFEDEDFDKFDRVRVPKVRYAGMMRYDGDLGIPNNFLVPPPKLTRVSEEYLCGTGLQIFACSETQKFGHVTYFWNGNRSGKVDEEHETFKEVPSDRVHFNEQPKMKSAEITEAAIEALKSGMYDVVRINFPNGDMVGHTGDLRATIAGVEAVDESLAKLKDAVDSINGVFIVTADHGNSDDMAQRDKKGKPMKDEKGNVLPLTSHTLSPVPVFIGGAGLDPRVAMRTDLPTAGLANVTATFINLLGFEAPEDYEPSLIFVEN
Chain of Methanococcus maripaludis chaperonin (MmCpn) (Q6LX38 1-543): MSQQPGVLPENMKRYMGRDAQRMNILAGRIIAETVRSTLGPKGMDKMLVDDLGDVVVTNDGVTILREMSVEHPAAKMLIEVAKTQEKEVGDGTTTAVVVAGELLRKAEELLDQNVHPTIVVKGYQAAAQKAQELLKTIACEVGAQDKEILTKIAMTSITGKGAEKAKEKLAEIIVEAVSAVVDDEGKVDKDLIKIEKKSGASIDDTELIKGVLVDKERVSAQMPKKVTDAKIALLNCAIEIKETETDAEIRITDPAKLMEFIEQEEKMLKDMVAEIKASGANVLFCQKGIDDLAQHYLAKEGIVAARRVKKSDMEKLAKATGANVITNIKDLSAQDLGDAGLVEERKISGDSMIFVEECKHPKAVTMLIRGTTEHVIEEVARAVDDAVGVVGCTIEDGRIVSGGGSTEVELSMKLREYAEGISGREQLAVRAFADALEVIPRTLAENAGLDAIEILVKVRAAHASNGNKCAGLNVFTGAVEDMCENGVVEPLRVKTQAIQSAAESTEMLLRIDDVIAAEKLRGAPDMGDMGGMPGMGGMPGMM
Chain of Transient receptor potential cation channel subfamily V member 1 (Homo sapiens) (Q8NER1 whole entry, looked up): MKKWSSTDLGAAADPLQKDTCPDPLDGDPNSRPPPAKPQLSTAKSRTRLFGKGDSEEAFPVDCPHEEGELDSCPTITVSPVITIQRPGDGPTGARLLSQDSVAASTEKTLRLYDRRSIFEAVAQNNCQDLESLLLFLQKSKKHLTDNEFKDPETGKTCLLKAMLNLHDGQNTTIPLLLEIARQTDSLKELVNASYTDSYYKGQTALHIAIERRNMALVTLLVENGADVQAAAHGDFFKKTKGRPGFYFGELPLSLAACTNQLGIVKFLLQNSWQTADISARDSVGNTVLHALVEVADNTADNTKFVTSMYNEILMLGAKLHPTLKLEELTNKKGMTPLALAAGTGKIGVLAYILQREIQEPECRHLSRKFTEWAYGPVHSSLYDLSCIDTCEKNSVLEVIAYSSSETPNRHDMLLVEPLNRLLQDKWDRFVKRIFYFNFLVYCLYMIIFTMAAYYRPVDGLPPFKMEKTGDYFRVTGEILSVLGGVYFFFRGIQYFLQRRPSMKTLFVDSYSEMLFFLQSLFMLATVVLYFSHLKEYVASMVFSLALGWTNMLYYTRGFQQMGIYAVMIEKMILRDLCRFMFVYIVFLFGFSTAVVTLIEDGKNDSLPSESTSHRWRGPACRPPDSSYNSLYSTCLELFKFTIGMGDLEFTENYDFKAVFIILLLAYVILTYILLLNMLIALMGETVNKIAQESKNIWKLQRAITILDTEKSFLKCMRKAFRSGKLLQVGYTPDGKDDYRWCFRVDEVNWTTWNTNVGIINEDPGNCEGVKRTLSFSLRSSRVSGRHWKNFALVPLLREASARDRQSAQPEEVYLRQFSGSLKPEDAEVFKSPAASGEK
Chain of ATPase family AAA domain-containing protein 5 (Homo sapiens) (Q96QE3 whole entry, looked up, the tested form may be a part): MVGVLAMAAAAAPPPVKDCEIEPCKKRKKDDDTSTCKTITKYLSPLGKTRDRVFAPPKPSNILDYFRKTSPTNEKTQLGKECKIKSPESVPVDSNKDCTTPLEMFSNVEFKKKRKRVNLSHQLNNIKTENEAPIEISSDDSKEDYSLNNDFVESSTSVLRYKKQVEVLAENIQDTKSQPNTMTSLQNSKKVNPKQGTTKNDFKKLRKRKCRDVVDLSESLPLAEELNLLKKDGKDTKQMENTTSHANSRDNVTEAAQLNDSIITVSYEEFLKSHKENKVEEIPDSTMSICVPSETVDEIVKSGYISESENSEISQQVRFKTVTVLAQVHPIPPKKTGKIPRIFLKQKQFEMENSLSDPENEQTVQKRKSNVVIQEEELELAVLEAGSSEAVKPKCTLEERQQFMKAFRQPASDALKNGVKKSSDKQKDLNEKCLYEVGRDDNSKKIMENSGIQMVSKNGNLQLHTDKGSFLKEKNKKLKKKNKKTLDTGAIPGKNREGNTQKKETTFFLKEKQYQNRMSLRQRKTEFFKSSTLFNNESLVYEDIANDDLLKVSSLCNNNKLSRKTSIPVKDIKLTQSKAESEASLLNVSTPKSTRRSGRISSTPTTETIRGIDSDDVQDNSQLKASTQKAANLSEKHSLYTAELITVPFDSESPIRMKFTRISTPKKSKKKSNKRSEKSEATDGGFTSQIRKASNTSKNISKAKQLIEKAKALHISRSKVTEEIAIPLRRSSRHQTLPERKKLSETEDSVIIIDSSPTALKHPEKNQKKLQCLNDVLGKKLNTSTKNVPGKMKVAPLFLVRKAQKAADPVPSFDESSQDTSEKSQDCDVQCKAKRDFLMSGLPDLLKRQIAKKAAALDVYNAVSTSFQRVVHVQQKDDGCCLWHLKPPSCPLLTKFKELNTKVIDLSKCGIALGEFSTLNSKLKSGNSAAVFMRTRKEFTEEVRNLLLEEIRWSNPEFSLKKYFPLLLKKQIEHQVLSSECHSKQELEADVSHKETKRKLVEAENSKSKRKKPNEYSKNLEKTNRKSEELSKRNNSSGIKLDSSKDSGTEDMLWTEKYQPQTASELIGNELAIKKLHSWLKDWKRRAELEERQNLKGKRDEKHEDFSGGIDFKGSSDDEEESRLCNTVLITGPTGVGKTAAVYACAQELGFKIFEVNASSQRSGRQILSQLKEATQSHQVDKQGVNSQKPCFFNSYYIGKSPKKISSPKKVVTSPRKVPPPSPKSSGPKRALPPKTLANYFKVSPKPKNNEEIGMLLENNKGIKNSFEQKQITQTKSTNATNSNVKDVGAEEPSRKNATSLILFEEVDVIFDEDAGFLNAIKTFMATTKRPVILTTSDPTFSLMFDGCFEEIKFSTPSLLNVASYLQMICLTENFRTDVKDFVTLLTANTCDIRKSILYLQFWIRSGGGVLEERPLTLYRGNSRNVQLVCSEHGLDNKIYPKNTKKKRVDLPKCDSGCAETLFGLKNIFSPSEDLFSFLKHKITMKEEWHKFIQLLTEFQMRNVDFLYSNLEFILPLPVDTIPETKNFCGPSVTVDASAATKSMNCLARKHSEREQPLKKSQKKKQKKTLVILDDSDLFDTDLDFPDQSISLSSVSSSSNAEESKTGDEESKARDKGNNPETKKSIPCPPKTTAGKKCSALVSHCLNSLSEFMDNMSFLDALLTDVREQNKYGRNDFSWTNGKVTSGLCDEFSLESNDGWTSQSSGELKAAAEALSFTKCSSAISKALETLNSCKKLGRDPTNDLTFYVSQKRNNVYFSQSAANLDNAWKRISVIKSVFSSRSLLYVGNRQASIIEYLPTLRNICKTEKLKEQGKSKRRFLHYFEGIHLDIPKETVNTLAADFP
Chain of Phosphoglycerate kinase, glycosomal (Trypanosoma brucei brucei) (P07378 whole entry, looked up): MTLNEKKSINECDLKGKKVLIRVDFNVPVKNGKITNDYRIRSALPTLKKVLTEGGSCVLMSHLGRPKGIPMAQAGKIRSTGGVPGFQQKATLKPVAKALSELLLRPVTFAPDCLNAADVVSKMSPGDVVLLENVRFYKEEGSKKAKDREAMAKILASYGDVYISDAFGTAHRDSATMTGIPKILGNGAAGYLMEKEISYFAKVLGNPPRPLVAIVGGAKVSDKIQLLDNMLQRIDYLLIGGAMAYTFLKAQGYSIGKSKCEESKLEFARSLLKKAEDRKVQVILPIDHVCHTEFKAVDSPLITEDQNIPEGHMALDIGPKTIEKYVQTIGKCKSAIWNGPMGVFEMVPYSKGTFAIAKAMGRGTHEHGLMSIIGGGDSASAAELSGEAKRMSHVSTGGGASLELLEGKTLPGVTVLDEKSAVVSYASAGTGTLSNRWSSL

Turning to `O=C(/C=C/c1ccc(O)c(O)c1)OCCc1ccccc1`, the call in assay [1], in assay [2], in assay [3] and in assay [8] was inactive. For the same molecule, the Potency entry in assay [4], in [5], in [9], in assay [10], in assay [11] and in [12] was “inactive” each time. Also, the Potency in assay [6] is 20.6 µM (active). The activation in assay [7] is 0.812% (inactive).

Consider `NCCCS(=O)(=O)O`, for which the result in assay [1], in [2], in [3] and in [8] was inactive. The Potency entry in [4], in assay [5], in [13], in [14], in assay [9] and in assay [15] was “inactive” throughout. For the same molecule, the Potency entry in assay [10], in [11], in [12], in [16] and in [17] was “inactive” throughout. In addition, in assay [7], the activation is 0.5% (inactive). Besides, in [14], the viability change is -7.16%.

With `Oc1cc(O)cc(/C=C/c2ccc(O)c(O)c2)c1`, the call in assay [1], in assay [2], in assay [3] and in assay [8] was inactive. Also, the values for the Potency in assay [4], in assay [6] and in [11] were 0.58 µM (active), 3.66 µM (active) and 23.9 µM (active), respectively. Moreover, the Potency entry in [5], in [9], in assay [15], in [10], in [12] and in assay [16] was “inactive” throughout. In addition, in [7], the activation is 0.938% (inactive).

As for `CCCCCCCCCCCCCCCC(=O)OC(CC(=O)O)C[N+](C)(C)C` (stereo unspecified), the molecule was called inactive in assay [1], in assay [3] and in assay [8]. Moreover, the figures for the Potency in [18] and in [16] were 10 µM (active) and 50.1 µM (active), respectively. The Potency entry in assay [4], in assay [6], in assay [13], in assay [14], in assay [9] and in assay [10] was “inactive” in each case. For the same molecule, the Potency entry in [11] and in assay [12] was “inactive” each time. Also, the activation in assay [7] is 1.06% (inactive). In addition, the viability change in [14] was -1.76%.

Turning to `NCC1OC(O[C@H]2[C@H](O)[C@@H](OC3C(O)C(N)CC(N)C3OC3OC(CO)C(O)C(O)C3N)O[C@@H]2CO)C(N)C(O)C1O` (stereo partly specified), the call in assay [1] and in assay [8] was inactive. Further, the Potency entry in [18], in [4], in [5], in assay [6], in [13] and in assay [14] was “inactive” throughout. In addition, the Potency entry in assay [10], in assay [11], in assay [12] and in assay [17] was “inactive” throughout. The viability change in assay [14] was 1.58%.

As for `COc1ccccc1N1CCN(CCN(C(=O)c2ccc(I)cc2)c2ccccn2)CC1`, the outcome in [1] and in [8] was inactive. In addition, the Potency entry in assay [18], in assay [4], in assay [6], in [10], in assay [11] and in [12] was “inactive” in each case. Moreover, the Potency entry in assay [16] was “inactive”. The figures for the Potency in [5] and in [14] were 5.62 µM (active) and 14.6 µM (active), respectively. Moreover, the viability change in assay [14] is -4.45%.

As to `NS(=O)(=O)C#Cc1ccccc1`, the result in assay [1] was inactive. Also, the Potency result in assay [18], in [4], in assay [5], in assay [10], in assay [11] and in [12] was “inactive” each time. In addition, in [16], the Potency result was “inactive”.
